Most compounds without a hit are left out; they make up all but 8% or so of the library.
LASV entry inh: qHTS for Inhibitors of binding or entry into cells for Lassa Virus; Lassa virus pseudotype entry inhibition, cell reporter; Potency, µM (titrated, usually from 37.9 µM), most hits filed as inhibitors; 300,000 tested, 1.2% active; AID 540256, 2011; calls by dose curve; tested in HEK293 cells; further: nearly all actives have a fitted effect of over 50% in size
HCMV antiviral: qHTS Assay for inhibitors of the human cytomegalovirus (HCMV) | HFF cells, HCMV-luciferase reporter, 72 h; stronger effect = lower value | AID 1259415, 2018 | activity change, negative = inhibition, % at 57.5 µM | 410,000 tested, 4.5% active; in the data active means activity change below about -60%; inconclusive means no clear call, values can overlap the other calls; inactive means above about -39%
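After 16 h attachment at 37C, HFF cells received test compound and HCMV-luciferase (1 PFU/cell); reporter luminescence read 72 h later, data normalized against buffer-only and known inhibitor Salinomycin.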
HCV inh: qHTS Assay for Inhibitors of Hepatitis C Virus (HCV). Huh7.5.1 HCVcc-Cre infection, luciferase reporter, 44 h. Potency, µM (doses to about 41.8 µM), hits mostly inhibitors. 340,000 tested, 3.4% active. AID 651820, 2012; active means well fitted inhibition curve with a large enough effect; inconclusive means small, poorly fitted or top-dose-only effect, or another doubt; inactive means no such curve, though single readings can be large or run the other way
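1,000 cells/well; 4 h culture; + compound; + HCVcc-Cre (~0.5 moi); 44 h; luciferase substrate, RT 15 min; read 15 sec.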
FMDV antiviral: High Throughput Screening for Foot and Mouth Disease Virus Antivirals | Potency, µM (titrated, usually from 57.9 µM), actives largely listed as inhibitors | 410,000 tested, 1.2% active | FMDV antiviral cell-based qHTS; calls by dose curve; tested in HEK293T cells; further: read-out not given here; nearly all actives have a fitted effect of over 45% in size
SARS PLpro yeast: qHTS of Yeast-based Assay for SARS-CoV PLP; 330,000 tested, 0.19% active; Potency, µM (highest dose often 32.9 µM), actives largely listed as activators; S. cerevisiae expressing SARS-CoV PLpro, growth rescue; calls by dose curve; further: nearly all actives have a fitted effect of over 55% in size
Marburg entry inh: qHTS for inhibitors of binding or entry into cells for Marburg Virus; Marburg virus pseudotyped entry inhibition, cell reporter; Potency, µM (titrated, usually from 37.8 µM), most hits filed as inhibitors; 300,000 tested, 1.8% active; AID 540276, 2011; calls by dose curve; tested in HEK293 cells
Large screens that a line does not name were inactive.

CCOc1ccc(N(C)S(=O)(=O)c2c(C(=O)N3CCC(C)CC3)c(C)n(C)c2C)cc1	LASV entry inh inconclusive, HCMV antiviral inconclusive (no result: HCV inh, SARS PLpro yeast, Marburg entry inh)
O=C(/C=C/c1ccccc1)c1c(O)n(CCc2ccccc2)c(=O)[nH]c1=O	FMDV antiviral 13µM, Marburg entry inh inconclusive
O=P(CCCCCCCCCP(=O)(c1ccccc1)c1ccccc1)(c1ccccc1)c1ccccc1	LASV entry inh inconclusive, HCV inh 14µM, FMDV antiviral inconclusive, Marburg entry inh inconclusive
O=C1c2ccccc2-c2nnc(-c3ccc(F)cc3)cc21	Marburg entry inh inconclusive
Cc1cccc(-c2nc3cc(NC(=O)C4CCCO4)ccc3o2)c1 (stereo unspecified)	LASV entry inh 7.94µM, Marburg entry inh 7.08µM
CC(C)(C)C(=O)Cn1ncc(Cl)c(Cl)c1=O	HCMV antiviral -100, HCV inh inconclusive, FMDV antiviral inconclusive (no result: LASV entry inh, Marburg entry inh)
CC(=O)c1c(N2CCCC2)[nH]c(-c2ccccc2)nc1=S	HCV inh 22µM, SARS PLpro yeast inconclusive
COc1ccccc1C(=O)NCCC(=O)N1CC(=O)Nc2ccccc21	Marburg entry inh inconclusive
CC(=O)NCCc1ccc(S(=O)(=O)Nc2ccc(NC(=O)c3ccc(F)cc3)cc2)cc1	HCV inh 10µM
CCN(CC)S(=O)(=O)c1cccc(C(=O)N/N=C/c2ccc([N+](=O)[O-])o2)c1	LASV entry inh inconclusive, HCMV antiviral -61, HCV inh inconclusive, FMDV antiviral inconclusive, Marburg entry inh inconclusive
O=C(NCc1ccccc1)[C@H]1[C@H](CO)[C@H]2Cn3c(cccc3=O)[C@H]2N1Cc1ccccc1F	none (no result: LASV entry inh, HCV inh, FMDV antiviral, SARS PLpro yeast, Marburg entry inh)
CC(OC(=O)c1ccc(Cl)c(S(N)(=O)=O)c1)C(=O)NCC1CCCCC1 (stereo unspecified)	HCMV antiviral -87.0, HCV inh inconclusive (no result: LASV entry inh, Marburg entry inh)
O=C(c1ccncc1)N1CCC2(CC1)CN(Cc1cc(C(F)(F)F)cc(C(F)(F)F)c1)C2	none (no result: LASV entry inh, HCMV antiviral, HCV inh, SARS PLpro yeast, Marburg entry inh)
O=C1Nc2c(c(=O)[nH]c(=O)n2-c2ccc(Cl)cc2)C1(NS(=O)(=O)c1ccccc1)C(F)(F)F (stereo unspecified)	none (no result: HCV inh, SARS PLpro yeast)
O=S(=O)(NCC(c1ccco1)S(=O)(=O)c1ccccc1)c1cc(F)ccc1F (stereo unspecified)	HCMV antiviral -69 (no result: HCV inh, SARS PLpro yeast, Marburg entry inh)
CCCS(=O)(=O)c1c(S(=O)(=O)CCC)c2cc(C(C)(C)C)ccn2c1C(=O)c1ccc(OC)c(OC)c1	Marburg entry inh inconclusive (no result: HCV inh, SARS PLpro yeast)
Cn1c(Cn2nnc(-c3ccccc3)n2)nnc1SCc1ccccc1Cl	none
CC1(C)Cc2nc3sc4c(N(CCO)CCO)ncnc4c3cc2CO1	none
Cc1ccc2nc(-c3ccc(Cl)s3)c(Nc3ccc4c(c3)OCCO4)n2c1	LASV entry inh inconclusive, Marburg entry inh inconclusive (no result: HCV inh, SARS PLpro yeast)
O=C(c1ccc([N+](=O)[O-])o1)N1CCN(c2nc3c(Cl)cccc3s2)CC1	LASV entry inh inconclusive, HCMV antiviral inconclusive, HCV inh inconclusive, FMDV antiviral inconclusive, Marburg entry inh inconclusive
O=C(Nc1nc(-c2ccccn2)cs1)c1ccc(-c2ccccc2F)o1	HCMV antiviral -70.2, HCV inh inconclusive (no result: LASV entry inh, Marburg entry inh)
COc1ccc(-n2c(=S)[nH]c3cc(C(=O)Nc4ccccc4OC)ccc3c2=O)c(OC)c1	LASV entry inh 6.3µM, HCMV antiviral inconclusive, HCV inh inconclusive, FMDV antiviral inconclusive
CNc1oc(-c2ccc(F)cc2)nc1S(=O)(=O)c1ccccc1	HCMV antiviral inconclusive
Cc1cc(C(=O)N2CCN(C(c3ccccc3)c3ccccc3)CC2)no1	HCV inh inconclusive, FMDV antiviral inconclusive
COc1cc2ncn(-c3cc(OCCc4ccccc4)c(C(N)=O)s3)c2cc1OC	LASV entry inh 18µM (no result: HCMV antiviral, HCV inh, FMDV antiviral, SARS PLpro yeast, Marburg entry inh)
O=C(N/N=C/c1ccc([N+](=O)[O-])o1)c1cc2ccccc2o1	HCMV antiviral inconclusive, HCV inh inconclusive (no result: LASV entry inh, Marburg entry inh)
CCc1ccc(NC(=S)NC2CC3CCCC(C2)N3Cc2ccccc2)cc1 (stereo unspecified)	LASV entry inh inconclusive, HCMV antiviral inconclusive, HCV inh 10µM, Marburg entry inh 10µM
COc1ccc(N2CCN(c3c(S(=O)(=O)c4ccccc4)cnc4ccc(OC)cc34)CC2)cc1	LASV entry inh inconclusive, HCMV antiviral inconclusive, HCV inh 11µM, Marburg entry inh 8.9µM
COc1cc2ncn(-c3cc(OCc4ccccc4C(F)(F)F)c(C(=O)N(C)C)s3)c2cc1OC	none (no result: HCMV antiviral, HCV inh, FMDV antiviral, SARS PLpro yeast, Marburg entry inh)
CC1=C(C(=O)Nc2ccc(C)cc2C)C(c2cccs2)n2nc(SCc3ccc(Cl)cc3)nc2N1 (stereo unspecified)	none (no result: HCV inh, SARS PLpro yeast)
Cc1c(C(=O)NC2CCN(Cc3ccccc3)C2)oc2ccc(Br)cc12 (stereo unspecified)	LASV entry inh inconclusive, HCV inh inconclusive, Marburg entry inh inconclusive
CC(=NCCN1CCOCC1)C1=C(O)c2ccccc2C1=O	HCMV antiviral -102, Marburg entry inh inconclusive
CN(c1ccccc1)c1nc(N)c([N+](=O)[O-])c(Nc2ccccc2F)n1	HCV inh 5.6µM (no result: LASV entry inh, Marburg entry inh)
O=C(CCNC(=O)c1ccc(Cl)cc1)Nc1c(F)c(F)cc(F)c1F	none
CCC(Sc1nnc(C)n2c1cc1occc12)C(=O)Nc1ccccc1OC (stereo unspecified)	none (no result: HCV inh, SARS PLpro yeast, Marburg entry inh)
CC1CC(C)CN(C(=O)c2cc3cc(Br)cc(Br)c3o2)C1 (stereo unspecified)	LASV entry inh inconclusive, Marburg entry inh inconclusive
Cc1cc(C)c(C(N)=O)c(SCC(=O)c2cc(C)c(C)cc2C)n1	HCV inh inconclusive, FMDV antiviral inconclusive
COc1cc(CCCN2C(=S)NC[C@H]2Cc2ccc(O)cc2)cc(OC)c1OC	HCV inh 11µM (no result: LASV entry inh, Marburg entry inh)
NC1=NC(=Nc2cccc(S(N)(=O)=O)c2)c2ccccc21	none (no result: LASV entry inh, Marburg entry inh)
CCOC(=O)c1c(NC(NC(C)=O)C(Cl)(Cl)Cl)sc2c1CCCC2 (stereo unspecified)	LASV entry inh inconclusive, HCMV antiviral inconclusive, HCV inh 10µM, FMDV antiviral inconclusive, Marburg entry inh inconclusive
COCCn1c(=S)[nH]c2cc(C(=O)N3CCN(Cc4ccc5c(c4)OCO5)CC3)ccc2c1=O	LASV entry inh inconclusive, HCMV antiviral -99, HCV inh 14µM, FMDV antiviral 14µM, Marburg entry inh 6.5µM
O=C(N/N=C/c1ccc([N+](=O)[O-])o1)c1ccc(O)cc1	LASV entry inh inconclusive, HCMV antiviral -93, HCV inh 25µM, Marburg entry inh inconclusive
CC(=O)Oc1cc2c(cc1Cl)C1(CC(c3ccccc3Cl)O2)CC(C)(C)NC(=S)N1 (stereo unspecified)	LASV entry inh inconclusive, HCV inh 10µM, FMDV antiviral inconclusive, Marburg entry inh inconclusive
CCC(=O)NC(=S)Nc1ccc(S(=O)(=O)NC(C)C)cc1	HCMV antiviral -110

Bioassay records (PubChem BioAssay)
